Columns and labels:
Assay in all cases: DAPPL (digital affinity profiling via proximity ligation, sequencing); 10 mM Tris-HCl pH 7.5, 50 mM NaCl, 1 mM DTT, 4% glycerol, room temperature, 30 min; GST-TFs on glutathione beads, 16-mer random dsDNA library, 0.1% formaldehyde crosslink after washing; high values mean tight binding
FEV = target: T1, FEV (Homo sapiens, UniProt Q99581 1-238); details: protein: recombinant; tags: N-terminal GST; dsDNA, one strand shown
T1 sequence: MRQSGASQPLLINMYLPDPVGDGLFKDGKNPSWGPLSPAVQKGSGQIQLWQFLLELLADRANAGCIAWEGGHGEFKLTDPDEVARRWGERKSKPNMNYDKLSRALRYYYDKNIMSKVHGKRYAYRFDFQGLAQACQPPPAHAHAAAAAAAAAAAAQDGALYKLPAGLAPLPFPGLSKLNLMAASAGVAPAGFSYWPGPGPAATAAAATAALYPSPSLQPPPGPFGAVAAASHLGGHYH
Outline: (§1)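 Yeast served to express human transcription factors as GST fusions, which were then captured on glutathione beads and labelled with DNA barcodes. Pooled with a tag-only sample, they were incubated with 200 nmole of a 16-mer random double-stranded DNA library for 30 min at room temperature in Tris/NaCl/DTT/glycerol buffer, washed, crosslinked with 0.1% formaldehyde, ligated by proximity, amplified by PCR and sequenced. Dividing each hexamer's read frequency for a factor by its frequency for the tag-only sample gives the binding signal.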

ETV5 = ETV5 (Homo sapiens, UniProt P41161 1-510); details: protein: recombinant; tags: N-terminal GST; dsDNA, one strand shown
Chain of ETV5 (P41161 whole entry): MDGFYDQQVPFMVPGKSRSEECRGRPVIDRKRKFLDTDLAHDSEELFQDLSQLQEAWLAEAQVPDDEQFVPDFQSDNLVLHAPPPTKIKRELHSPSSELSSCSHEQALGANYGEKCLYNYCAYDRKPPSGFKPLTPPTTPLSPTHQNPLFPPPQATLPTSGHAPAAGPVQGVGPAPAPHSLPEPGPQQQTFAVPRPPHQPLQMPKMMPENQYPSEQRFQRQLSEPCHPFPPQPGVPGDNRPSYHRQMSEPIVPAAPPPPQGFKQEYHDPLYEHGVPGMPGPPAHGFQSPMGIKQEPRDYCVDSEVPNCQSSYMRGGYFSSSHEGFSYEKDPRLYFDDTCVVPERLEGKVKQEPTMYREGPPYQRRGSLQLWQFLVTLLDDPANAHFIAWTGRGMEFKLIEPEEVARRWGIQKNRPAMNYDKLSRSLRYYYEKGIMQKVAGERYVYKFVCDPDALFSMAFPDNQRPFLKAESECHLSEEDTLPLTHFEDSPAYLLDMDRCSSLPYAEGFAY
Outline: as §1

HSF1 = HSF1 (Homo sapiens, UniProt Q00613 1-529); details: protein: recombinant; tags: N-terminal GST; chain copies: 3; dsDNA, one strand shown
Chain of HSF1 (Q00613 whole entry): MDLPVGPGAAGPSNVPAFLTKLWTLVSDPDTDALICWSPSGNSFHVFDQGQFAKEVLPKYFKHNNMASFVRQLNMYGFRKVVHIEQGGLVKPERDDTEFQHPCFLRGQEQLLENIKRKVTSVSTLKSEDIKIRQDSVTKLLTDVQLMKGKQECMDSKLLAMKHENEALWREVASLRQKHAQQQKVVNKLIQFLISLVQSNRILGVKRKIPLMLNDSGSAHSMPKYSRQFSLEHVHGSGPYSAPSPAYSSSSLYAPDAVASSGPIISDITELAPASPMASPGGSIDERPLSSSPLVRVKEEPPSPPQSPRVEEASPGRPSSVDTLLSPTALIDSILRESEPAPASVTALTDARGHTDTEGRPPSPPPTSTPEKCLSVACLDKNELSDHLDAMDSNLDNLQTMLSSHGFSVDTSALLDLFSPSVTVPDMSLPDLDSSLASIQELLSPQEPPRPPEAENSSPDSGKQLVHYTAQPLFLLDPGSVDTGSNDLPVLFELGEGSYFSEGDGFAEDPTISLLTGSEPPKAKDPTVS
Outline: as §1

SPIC = target: T2, SPIC (Homo sapiens, UniProt Q8N5J4 1-248); details: protein: recombinant; tags: N-terminal GST; dsDNA, one strand shown
T2 sequence: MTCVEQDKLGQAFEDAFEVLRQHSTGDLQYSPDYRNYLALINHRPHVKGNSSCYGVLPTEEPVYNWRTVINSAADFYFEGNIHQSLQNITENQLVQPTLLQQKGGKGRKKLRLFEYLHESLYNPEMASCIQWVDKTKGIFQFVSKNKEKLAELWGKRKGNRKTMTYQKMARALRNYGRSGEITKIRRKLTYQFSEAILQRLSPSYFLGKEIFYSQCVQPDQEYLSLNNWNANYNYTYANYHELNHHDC
Outline: as §1

ELF4 = ELF4 (Homo sapiens, UniProt Q99607 1-663); details: protein: recombinant; tags: N-terminal GST; dsDNA, one strand shown
Chain of ELF4 (Q99607 whole entry): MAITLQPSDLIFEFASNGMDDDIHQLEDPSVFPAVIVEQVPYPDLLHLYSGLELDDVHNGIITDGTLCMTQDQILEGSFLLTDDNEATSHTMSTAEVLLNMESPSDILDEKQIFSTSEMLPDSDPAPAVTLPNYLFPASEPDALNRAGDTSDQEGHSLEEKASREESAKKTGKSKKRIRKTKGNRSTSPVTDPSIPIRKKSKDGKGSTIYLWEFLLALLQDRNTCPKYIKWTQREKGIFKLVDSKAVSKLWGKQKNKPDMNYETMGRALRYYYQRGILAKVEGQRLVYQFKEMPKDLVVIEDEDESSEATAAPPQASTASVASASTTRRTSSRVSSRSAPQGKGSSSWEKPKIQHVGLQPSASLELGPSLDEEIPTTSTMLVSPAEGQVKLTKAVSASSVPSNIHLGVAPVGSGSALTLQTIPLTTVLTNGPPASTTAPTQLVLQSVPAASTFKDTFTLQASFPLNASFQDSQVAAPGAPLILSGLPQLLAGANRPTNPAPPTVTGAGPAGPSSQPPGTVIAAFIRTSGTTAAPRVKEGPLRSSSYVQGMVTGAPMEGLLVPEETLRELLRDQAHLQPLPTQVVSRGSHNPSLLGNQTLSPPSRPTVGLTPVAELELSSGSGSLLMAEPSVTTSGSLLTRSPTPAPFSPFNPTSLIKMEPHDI
Outline: as §1

ELK4 = target: T3, ELK4 (Homo sapiens, UniProt P28324-2 1-405); details: protein: recombinant; tags: N-terminal GST; dsDNA, one strand shown
T3 sequence: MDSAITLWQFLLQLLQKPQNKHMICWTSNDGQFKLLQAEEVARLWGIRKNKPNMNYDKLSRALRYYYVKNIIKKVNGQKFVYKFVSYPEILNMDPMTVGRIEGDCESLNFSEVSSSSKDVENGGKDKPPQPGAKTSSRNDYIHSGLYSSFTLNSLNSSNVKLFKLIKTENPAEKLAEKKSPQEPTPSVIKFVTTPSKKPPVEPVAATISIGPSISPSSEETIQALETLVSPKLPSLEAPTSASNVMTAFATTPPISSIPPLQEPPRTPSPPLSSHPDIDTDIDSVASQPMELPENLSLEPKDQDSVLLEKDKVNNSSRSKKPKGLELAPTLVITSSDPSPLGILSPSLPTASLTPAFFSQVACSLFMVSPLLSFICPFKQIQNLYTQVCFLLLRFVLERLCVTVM
Outline: as §1

ETV2 = target: T4, ETV2 (Homo sapiens, UniProt O00321 1-342); details: protein: recombinant; tags: N-terminal GST; dsDNA, one strand shown
T4 sequence: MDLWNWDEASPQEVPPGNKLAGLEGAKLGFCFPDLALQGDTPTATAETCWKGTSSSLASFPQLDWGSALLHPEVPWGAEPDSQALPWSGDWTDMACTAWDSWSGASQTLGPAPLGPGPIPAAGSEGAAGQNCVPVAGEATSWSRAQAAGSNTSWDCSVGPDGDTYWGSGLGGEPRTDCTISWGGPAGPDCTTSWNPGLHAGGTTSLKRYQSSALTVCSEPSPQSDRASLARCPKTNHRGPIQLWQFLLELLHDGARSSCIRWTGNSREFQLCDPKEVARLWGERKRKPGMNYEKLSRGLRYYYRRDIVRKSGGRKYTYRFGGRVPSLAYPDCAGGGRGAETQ
Outline: as §1

ELF3 = target: T5, ELF3 (Homo sapiens, UniProt P78545 1-371); details: protein: recombinant; tags: N-terminal GST; dsDNA, one strand shown
T5 sequence: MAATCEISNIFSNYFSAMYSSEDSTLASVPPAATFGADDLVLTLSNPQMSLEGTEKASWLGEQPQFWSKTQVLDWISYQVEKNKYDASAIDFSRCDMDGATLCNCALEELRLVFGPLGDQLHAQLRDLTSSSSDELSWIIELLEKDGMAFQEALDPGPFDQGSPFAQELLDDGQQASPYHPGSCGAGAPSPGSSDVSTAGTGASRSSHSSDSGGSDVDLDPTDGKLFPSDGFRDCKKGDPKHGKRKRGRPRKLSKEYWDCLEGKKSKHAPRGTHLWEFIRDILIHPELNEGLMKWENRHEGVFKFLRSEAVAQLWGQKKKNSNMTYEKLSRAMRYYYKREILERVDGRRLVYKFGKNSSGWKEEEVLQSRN
Outline: as §1

CRX = CRX (Homo sapiens, UniProt O43186 1-299); details: protein: recombinant; tags: N-terminal GST; dsDNA, one strand shown
Chain of CRX (O43186 whole entry): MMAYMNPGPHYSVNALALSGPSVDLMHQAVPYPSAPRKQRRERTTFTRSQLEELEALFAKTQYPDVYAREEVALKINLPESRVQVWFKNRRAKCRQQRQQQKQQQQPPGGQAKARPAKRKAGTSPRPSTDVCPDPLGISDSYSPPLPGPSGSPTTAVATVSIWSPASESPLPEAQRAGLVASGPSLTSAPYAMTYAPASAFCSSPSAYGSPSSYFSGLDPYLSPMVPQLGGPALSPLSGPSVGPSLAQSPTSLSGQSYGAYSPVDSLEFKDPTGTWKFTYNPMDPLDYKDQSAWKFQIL
Outline: as §1

ETV1 = ETV1 (Homo sapiens, UniProt P50549 1-477); details: protein: recombinant; tags: N-terminal GST; dsDNA, one strand shown
Chain of ETV1 (P50549 whole entry): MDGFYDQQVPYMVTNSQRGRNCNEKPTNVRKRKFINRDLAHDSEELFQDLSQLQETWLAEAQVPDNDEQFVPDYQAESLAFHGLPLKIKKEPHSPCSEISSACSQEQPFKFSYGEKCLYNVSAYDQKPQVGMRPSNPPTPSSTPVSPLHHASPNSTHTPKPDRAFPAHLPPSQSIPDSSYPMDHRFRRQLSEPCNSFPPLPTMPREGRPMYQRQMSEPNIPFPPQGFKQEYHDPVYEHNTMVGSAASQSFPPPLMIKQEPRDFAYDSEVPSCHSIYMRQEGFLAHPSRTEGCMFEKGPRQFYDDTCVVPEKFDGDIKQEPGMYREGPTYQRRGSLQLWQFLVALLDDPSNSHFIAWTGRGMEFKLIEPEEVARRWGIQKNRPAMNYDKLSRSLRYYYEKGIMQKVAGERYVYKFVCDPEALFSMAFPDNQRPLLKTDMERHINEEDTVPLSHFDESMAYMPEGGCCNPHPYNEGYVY
Outline: as §1

ERF = target: T6, ERF (Homo sapiens, UniProt P50548 1-548); details: protein: recombinant; tags: N-terminal GST; dsDNA, one strand shown
T6 sequence: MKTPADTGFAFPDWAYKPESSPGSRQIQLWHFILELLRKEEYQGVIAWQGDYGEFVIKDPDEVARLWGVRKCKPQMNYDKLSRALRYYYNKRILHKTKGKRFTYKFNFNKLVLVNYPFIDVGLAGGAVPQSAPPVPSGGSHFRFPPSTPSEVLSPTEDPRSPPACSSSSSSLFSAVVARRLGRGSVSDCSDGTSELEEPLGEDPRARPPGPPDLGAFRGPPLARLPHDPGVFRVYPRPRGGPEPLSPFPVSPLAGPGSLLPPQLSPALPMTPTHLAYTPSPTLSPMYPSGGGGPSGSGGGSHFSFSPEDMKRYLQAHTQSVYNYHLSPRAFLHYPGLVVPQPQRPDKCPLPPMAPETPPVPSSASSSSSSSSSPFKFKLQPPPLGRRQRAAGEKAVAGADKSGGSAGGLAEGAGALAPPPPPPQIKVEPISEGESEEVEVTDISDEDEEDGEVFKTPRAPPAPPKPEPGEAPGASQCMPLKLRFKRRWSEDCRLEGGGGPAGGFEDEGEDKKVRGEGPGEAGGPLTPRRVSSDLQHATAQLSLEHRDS
Outline: as §1

ETV3L = target: T7, ETV3L (Homo sapiens, UniProt Q6ZN32 1-361); details: protein: recombinant; tags: N-terminal GST; dsDNA, one strand shown
T7 sequence: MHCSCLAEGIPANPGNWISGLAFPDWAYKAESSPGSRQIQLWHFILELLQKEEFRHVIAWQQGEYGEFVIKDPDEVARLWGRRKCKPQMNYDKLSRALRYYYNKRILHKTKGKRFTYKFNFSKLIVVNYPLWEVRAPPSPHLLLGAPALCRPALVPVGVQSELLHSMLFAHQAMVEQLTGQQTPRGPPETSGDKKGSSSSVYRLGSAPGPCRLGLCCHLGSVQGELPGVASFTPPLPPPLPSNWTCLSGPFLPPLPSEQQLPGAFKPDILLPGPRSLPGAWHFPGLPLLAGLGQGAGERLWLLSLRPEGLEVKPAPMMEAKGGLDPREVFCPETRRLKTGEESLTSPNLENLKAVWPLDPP
Outline: as §1

ETS2 = target: T8, ETS2 (Homo sapiens, UniProt P15036 1-469); details: protein: recombinant; tags: N-terminal GST; dsDNA, one strand shown
T8 sequence: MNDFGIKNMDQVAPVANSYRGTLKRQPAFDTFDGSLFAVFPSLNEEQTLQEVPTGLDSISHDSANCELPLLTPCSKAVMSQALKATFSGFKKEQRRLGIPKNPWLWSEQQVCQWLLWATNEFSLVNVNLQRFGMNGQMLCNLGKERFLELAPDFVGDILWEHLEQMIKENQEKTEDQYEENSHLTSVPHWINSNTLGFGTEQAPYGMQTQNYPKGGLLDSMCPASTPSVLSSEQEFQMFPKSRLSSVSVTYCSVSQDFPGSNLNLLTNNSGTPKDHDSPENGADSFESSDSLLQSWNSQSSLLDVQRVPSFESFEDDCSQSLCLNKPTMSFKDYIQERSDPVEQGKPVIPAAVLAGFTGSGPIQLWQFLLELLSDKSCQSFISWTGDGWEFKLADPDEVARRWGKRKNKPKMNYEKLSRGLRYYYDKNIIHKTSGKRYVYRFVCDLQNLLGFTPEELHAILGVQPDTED
Outline: as §1

SPDEF = target: T9, SPDEF (Homo sapiens, UniProt O95238 1-335); details: protein: recombinant; tags: N-terminal GST; dsDNA, one strand shown
T9 sequence: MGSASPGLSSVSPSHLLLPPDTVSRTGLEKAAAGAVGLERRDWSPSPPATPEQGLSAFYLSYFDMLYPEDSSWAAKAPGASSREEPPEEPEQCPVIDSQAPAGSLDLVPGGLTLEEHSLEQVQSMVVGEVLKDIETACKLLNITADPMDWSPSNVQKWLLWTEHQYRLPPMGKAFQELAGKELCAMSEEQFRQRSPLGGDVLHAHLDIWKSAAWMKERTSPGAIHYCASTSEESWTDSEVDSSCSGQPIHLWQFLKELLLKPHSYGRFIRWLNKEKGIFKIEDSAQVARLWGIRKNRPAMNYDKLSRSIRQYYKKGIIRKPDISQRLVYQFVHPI
Outline: as §1

ETV7 = target: T10, ETV7 (Homo sapiens, UniProt Q9Y603 1-341); details: protein: recombinant; tags: N-terminal GST; dsDNA, one strand shown
T10 sequence: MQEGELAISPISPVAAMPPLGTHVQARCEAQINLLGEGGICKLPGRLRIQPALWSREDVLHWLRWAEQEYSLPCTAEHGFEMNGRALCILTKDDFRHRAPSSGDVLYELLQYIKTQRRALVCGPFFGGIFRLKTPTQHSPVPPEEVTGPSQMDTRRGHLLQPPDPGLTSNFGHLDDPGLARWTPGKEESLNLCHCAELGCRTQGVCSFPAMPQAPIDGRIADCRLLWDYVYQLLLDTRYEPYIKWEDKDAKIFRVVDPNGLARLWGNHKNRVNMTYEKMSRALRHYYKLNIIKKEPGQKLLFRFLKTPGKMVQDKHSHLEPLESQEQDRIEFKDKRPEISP
Outline: as §1

ELF5 = target: T11, ELF5 (Homo sapiens, UniProt Q9UKW6-2 1-255); details: protein: recombinant; tags: N-terminal GST; dsDNA, one strand shown
T11 sequence: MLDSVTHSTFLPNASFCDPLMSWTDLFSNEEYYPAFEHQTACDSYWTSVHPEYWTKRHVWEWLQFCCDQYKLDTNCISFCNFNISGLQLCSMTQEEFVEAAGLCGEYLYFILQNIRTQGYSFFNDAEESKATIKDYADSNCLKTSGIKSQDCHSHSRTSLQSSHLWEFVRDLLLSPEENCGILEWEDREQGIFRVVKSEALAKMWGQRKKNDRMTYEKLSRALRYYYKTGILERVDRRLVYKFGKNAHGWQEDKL
Outline: as §1

ETV3 = target: T12, ETV3 (Homo sapiens, UniProt P41162-2 1-143); details: protein: recombinant; tags: N-terminal GST; dsDNA, one strand shown
T12 sequence: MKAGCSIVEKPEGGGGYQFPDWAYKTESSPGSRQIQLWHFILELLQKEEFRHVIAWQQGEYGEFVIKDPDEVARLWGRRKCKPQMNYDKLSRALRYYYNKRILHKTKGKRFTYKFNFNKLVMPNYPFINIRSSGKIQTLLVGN
Outline: as §1

ETV6 = ETV6 (Homo sapiens, UniProt P41212 1-452); details: protein: recombinant; tags: N-terminal GST; dsDNA, one strand shown
Chain of ETV6 (P41212 whole entry): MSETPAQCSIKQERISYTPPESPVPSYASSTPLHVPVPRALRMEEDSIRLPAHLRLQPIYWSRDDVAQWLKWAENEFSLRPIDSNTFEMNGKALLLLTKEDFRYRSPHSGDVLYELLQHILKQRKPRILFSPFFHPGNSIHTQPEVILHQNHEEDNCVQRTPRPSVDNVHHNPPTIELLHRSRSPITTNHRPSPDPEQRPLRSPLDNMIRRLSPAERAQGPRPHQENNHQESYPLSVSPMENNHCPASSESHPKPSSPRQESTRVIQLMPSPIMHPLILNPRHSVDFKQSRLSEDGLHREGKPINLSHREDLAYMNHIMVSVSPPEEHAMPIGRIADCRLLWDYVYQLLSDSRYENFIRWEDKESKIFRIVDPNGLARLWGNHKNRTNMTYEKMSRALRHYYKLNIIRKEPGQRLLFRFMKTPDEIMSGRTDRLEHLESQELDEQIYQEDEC
Outline: as §1

## TCTTTT
FEV
  binding signal: 1.44 fold enrichment (6-mer frequency, TF over GST control)
ETV5
  binding signal: 1.4 fold enrichment (6-mer frequency, TF over GST control)
HSF1
  binding signal: 1.66 fold enrichment (6-mer frequency, TF over GST control)
SPIC
  binding signal: 1.55 fold enrichment (6-mer frequency, TF over GST control)
ELF4
  binding signal: 1.54 fold enrichment (6-mer frequency, TF over GST control)
ELK4
  binding signal: 1.22 fold enrichment (6-mer frequency, TF over GST control)
ETV2
  binding signal: 1.42 fold enrichment (6-mer frequency, TF over GST control)
ELF3
  binding signal: 1.41 fold enrichment (6-mer frequency, TF over GST control)
CRX
  binding signal: 1.59 fold enrichment (6-mer frequency, TF over GST control)
ETV1
  binding signal: 1.47 fold enrichment (6-mer frequency, TF over GST control)
ERF
  binding signal: 1.46 fold enrichment (6-mer frequency, TF over GST control)
ETV3L
  binding signal: 1.54 fold enrichment (6-mer frequency, TF over GST control)
ETS2
  binding signal: 1.47 fold enrichment (6-mer frequency, TF over GST control)
SPDEF
  binding signal: 1.4 fold enrichment (6-mer frequency, TF over GST control)
ETV7
  binding signal: 1.56 fold enrichment (6-mer frequency, TF over GST control)
ELF5
  binding signal: 1.43 fold enrichment (6-mer frequency, TF over GST control)
ETV3
  binding signal: 1.5 fold enrichment (6-mer frequency, TF over GST control)
ETV6
  binding signal: 1.41 fold enrichment (6-mer frequency, TF over GST control)

Reference: PMC7862700, “An all-to-all approach to the identification of sequence-specific readers for epigenetic DNA modifications on cytosine”
